CFTR F508del cor = correctors of CFTR F508del function in bronchial epithelial cells; CFBE cells, YFP halide quenching; stimulated with forskolin plus potentiator P3; % fluorescence drop versus neutral controls; activity (quench increase), % at 7.58 µM; 350,000 compounds, 0.36% hits; AID 720511;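 active means mean added fluorescence quench of at least 8% versus neutral control, with both replicates also reaching 8%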;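 further: cells transiently co-express mutant CFTR-F508del with the halide-sensitive YFP; corrector assay measuring rescue of mutant channel to the surface after 24 h compound exposure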
RAD52 anneal inh = RAD52 (human) annealing inhibition; P43351; recombinant RAD52 DNA annealing, FRET fluorescence; inhibition, % at 18.7 µM; 360,000 compounds, 0.46% hits;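 active means every replicate showing at least 50% inhibition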
EWS-Fli inh = blocks EWS/Fli oncoprotein-driven transcription | A673 NR0B1-luciferase reporter, viability-normalised | AID 651661 | 350,000 compounds, 0.67% hits | inhibition, % at 12.6 µM;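 active means mean inhibition of at least 50% after viability correction, with every replicate also passing that limit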;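 further: firefly luciferase signal divided by Alamar Blue viability fluorescence both relative to DMSO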
RAD54 inh = RAD54 (human) branch migration inhibition; 360,000 compounds, 0.14% hits; RAD54 Holliday junction branch migration, FAM/BHQ fluorescence; inhibition, % at 10.4 µM;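 active means mean normalized replicate activity at least 40 and at least half of replicates scoring 40 or more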;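 further: 0% = median of neutral control wells and 100% = median of positive control wells; inhibitors cause a drop in the FAM fluorescence signal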
LGR2 antag = Drosophila LGR2 receptor signaling inhibition; HEK293 LGR2, CRE-luciferase, bursicon-stimulated, 4 h; inhibition, % at 9.99 µM; 380,000 compounds, 0.35% hits;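 active means drop in luminescence signal, shown as inhibition above about 50% in the replicate tests, limit read from the data, passing the limit was not always enough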;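 further: agonist challenge used bursicon conditioned medium at about half maximal strength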
INS-1E GSIS act = primary screen for activators of insulin secretion dependent on glucose, INS-1E cells, GLuc reporter luminescence. 370,000 compounds, 0.61% hits. AID 743287. activation, % at 16.6 µM. INS-1E GLuc reporter insulin secretion, 2-3 h;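 active means lowest replicate activation of at least 40%, so every replicate reaches that level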;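 further: 0% = median of neutral control wells and 100% = median of IBMX positive control wells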
Active calls of the source: *; / = no result given. This is a sample that favours compounds with a hit; in the whole collection about 1.8% have one here.

SMILES	CFTR F508del cor	RAD52 anneal inh	EWS-Fli inh	RAD54 inh	LGR2 antag	INS-1E GSIS act
CO[C@@H]1CN(C)C(=O)c2ccc(NC(=O)c3ccc(Oc4ccccc4)cc3)cc2OC[C@@H](C)NC[C@H]1C	-6	48	11	-8	-5	16
Cc1cc(C(=O)COC(=O)c2ccco2)c(C)n1Cc1ccco1	0	-18	-9	/	91*	0
Cn1c(N)c(C(=O)Nc2ccc3ccccc3c2)sc1=S	/	/	/	8	-82	86*
COc1ccc(C(=O)NNC(=O)c2ccccn2)cc1	-5	-14	62*	/	/	13
O=C(O)c1ccc(S(=O)(=O)N2CCC3(CC2)CC(=O)c2ccccc2O3)cc1	2	-5	0	-10	5	50*
COc1ccc(N2CC(C(=O)N3CCc4ccccc43)CC2=O)cc1 (centres undefined)	0	-13	/	12	-5	66*
COc1ccc(S(=O)(=O)N(C)c2ccc(C(=O)N3CCOCC3)cc2)cc1OC	-2	9	4	/	-12	41
O=C(Nc1ccc(F)c(Cl)c1)c1ccc2c(=O)n3c(nc2c1)CCCCC3	/	/	/	-20	/	/
COc1cccc(-c2cc(NC=O)c3ncc(-c4cccc(C(=O)N(C)C)c4)n3c2)c1	-4	-70	14	7	-5	/
CCOc1ccc(OCCC(=O)N(CC)CC(=O)NCc2ccc(Cl)cc2)cc1	-1	-3	-3	/	-31	-64
Cc1ccc(S(=O)(=O)N2CCN(C(=O)CN(Cc3ccco3)Cc3cccs3)CC2)cc1	29*	1	5	-6	0	4
Cc1cccc(NC(=S)Nc2ccccn2)c1C	/	/	/	/	-7	41*
COc1ccc2c3c(n(C)c2c1)[C@@H](CO)NCC31CN(CC2CCOCC2)C1	1	75*	3	/	-7	-17
CCCNC(=O)N1CC2(CN(S(=O)(=O)c3cccc(OC)c3)C2)c2c(n(C)c3cc(OC)ccc23)[C@H]1CO	8.6*	/	18	/	23	5
Fc1ccc2cnc(C3=CCCCC3)cc2c1	-1	-17	-104	-2	/	/
CN(C)S(=O)(=O)c1ccc2c(c1)/C(=C/c1cc3c([nH]1)CCCC3)C(=O)N2	8.6*	-56	-1	-58	-16	14
Nc1[nH]nc2ncc3cc4ccccc4nc3c12	12*	-25	-32	/	10	13
C[C@@H]1CN([C@@H](C)CO)C(=O)c2cccc(NC(=O)NC3CCCCC3)c2O[C@@H]1CN(C)Cc1ccc(Cl)c(Cl)c1	9.3*	-7	3	-6	8	-20
CCCC(=O)Nc1ccc2c(c1)nc(CN1CCN(C(=O)OCC)CC1)n2C	5	-10	0	-8	1	-2
OCCNc1ccc(Cl)cc1	/	/	/	9	/	/
COc1cc(OC)nc(Nc2nc(C(N)Cc3ccc(C(F)(F)F)cc3)cs2)n1 (centres undefined)	4	-29	40	1	31*	/
O=C(CN1C(=O)S/C(=C/c2ccc(N3CCOCC3)cc2)C1=O)N1CCOCC1	/	/	/	-2	-25	-2
CO[C@@H]1CN(C)C(=O)c2ccc(NC(=O)c3cc(C)on3)cc2OC[C@H](C)N(C)C[C@@H]1C	-2	-7	4	-7	1	11
COc1ccc(C)c2sc(N(CCCN(C)C)C(=O)c3ccc(S(=O)(=O)N4CCc5ccccc5C4)cc3)nc12	5	95*	58*	-1	-9	189*
Cc1cc(NC(=O)C(C)C)n(-c2nc3ccccc3s2)n1	-3	-16	-71	4	-36	13
SMILES	CFTR F508del cor	RAD52 anneal inh	EWS-Fli inh	RAD54 inh	LGR2 antag	INS-1E GSIS act
C[C@H]1CN([C@@H](C)CO)S(=O)(=O)c2ccc(C3=CCCCC3)cc2O[C@@H]1CN(C)Cc1ccccn1	3	27	65*	-12	11	-24
Cn1c(=O)c(C(=O)NNC(=O)c2cccc(Cl)c2)c(O)c2ccccc21	3	-2	-3	4	11	545*
Cc1ccc(S(=O)(=O)NCC[C@H]2CC[C@H](NC(=O)CCN3CCCCC3)[C@H](CO)O2)cc1	2	-3	6	-1	5	-3
COc1ccc(C(=O)NC(=S)Nc2ccc3c4c(cccc24)CC3)cc1OC	/	/	/	3	13	96*
COc1ccc(S(=O)(=O)Nc2cccc3c2O[C@@H](CN(C)Cc2ccc(C(=O)Nc4ccccc4N)cc2)[C@@H](C)CN([C@H](C)CO)C3=O)cc1	0	12	-9	/	23	-3
COc1ccc2c3c(n(C)c2c1)[C@H](CO)NCC31CCN(Cc2ccccc2Cl)CC1	0	/	7	/	11	20
COc1cccc(C(=O)OCCCOC(=O)c2cccc(OC)c2OC)c1OC	0	-1	/	5	8	42*
CC(C)n1c(SCc2ccccc2F)nc2c1c(=O)n(C)c(=O)n2C	-1	-3	9	-3	-7	16
Cc1cccc(-c2nc(CNC(=O)c3ccco3)cs2)c1	2	-5	/	-1	-14	-8
CCOC(=O)c1ccc2nc(NC(C)=O)sc2c1	-1	-13	-94	/	-47	31
Cc1cc(=O)[nH]c(N/N=C/C2=C(N3CCOCC3)C(=C\c3ccc(Cl)cc3)/CC2)n1	/	-30	-10	/	-10	-13
COC(=O)c1ccc2c(c1)NC(=O)C(N(CC(C)C)CC(C)C)S2 (centres undefined)	-3	-44	17	-1	9	46*
COc1cc(OC)c(C(=O)O/N=C(\N)c2ccccn2)cc1OC	-1	0	-9	-13	-19	23
O=C(OCc1ccccc1)/C(=C/c1ccc(Cl)cc1)NC(=O)c1ccccc1Cl	/	/	/	2	30	70*
O=c1cc(-c2ccccc2)[nH]c2cc(Cl)ccc12	4	-5	59*	-14	/	/
O=C(COc1ncnc2ccccc12)Nc1cc([N+](=O)[O-])ccc1Cl	4	-2	-2	-6	21	-3
O=c1cnc2ccccc2n1CC1CCCCC1	8.6*	-3	-11	/	-5	24
CCOC(=O)c1cn(-c2ccccc2)nc1-c1cccnc1	/	/	/	-2	/	/
Cc1cccc(-c2ccc([C@H]3[C@H]4CN(S(=O)(=O)c5ccccc5C)CCCCN4[C@H]3CO)cc2)c1	-2	-14	-4	6	18	11
C[C@H](CO)N1C[C@H](C)[C@H](CN(C)Cc2ccccc2)OCCCC[C@H](C)Oc2ccc(NS(=O)(=O)c3ccc(Cl)cc3)cc2C1=O	-1	52*	9	-2	11	-10
